# Only some compounds are listed: those with a hit (about 11% of all), similar ones and a draw of the others.
# Pf growth 96h: inhibits malaria parasite growth, 96 h; P. falciparum luciferase reporter growth, 96 h; AID 504834; Potency, µM (doses to about 28.7 µM), inactives show at the top dose activity change, negative = inhibition, most hits filed as inhibitors; 320,000 tested, 6.9% active; further: on the % scale 0 is the no-effect control and ±100 the full control effect
#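 Readout is luminescence from an integrated firefly luciferase in P. falciparum. Red cells, 2% hematocrit and 0.05% parasitemia final, were cultured with compound through two parasite generations (96 hours) at 37 C, 5% CO2.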
# NS1 inh: influenza NS1 inhibition. Potency, µM (series often up to 46.1 µM), without a hit: at the top dose activity, positive = more growth. 270,000 tested, 0.4% active; calls by dose curve; further: actives are rising curves; nearly all actives have a fitted effect of over 50% in size
#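 In this qHTS, NS1 from influenza A is expressed in budding yeast, where it slows growth. Cells are switched from glucose to 2% galactose medium (pH 6.0, -URA), treated with compound, and growth recovery is read at OD600.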
# Vaccinia Venus: vaccinia inhibition (Venus reporter) | Vaccinia virus Venus reporter expression, fluorescence | Potency, µM (highest dose often 36.5 µM), for the others: at the highest dose activity change, negative = inhibition, most hits filed as inhibitors | 330,000 tested, 0.46% active | AID 720580; calls by dose curve; tested in A549 cells; further: on the % scale 0 is the no-effect control and ±100 the full control effect; nearly all actives have a fitted effect of over 30% in size
# Vaccinia mCherry: inhibitors of vaccinia virus infection (mCherry reporter signal). AID 720579. Potency, µM (titrated, usually from 36.5 µM), without a hit: at the top dose activity change, negative = inhibition, actives largely listed as inhibitors. Vaccinia virus mCherry reporter infection, fluorescence. 310,000 tested, 0.63% active; calls by dose curve; tested in A549 cells; further: on the % scale 0 is the no-effect control and ±100 the full control effect; nearly all actives have a fitted effect of over 35% in size
# HCV inhibitor: HCV inhibition. Huh7.5.1 HCVcc-Cre infection, luciferase reporter, 44 h. Potency, µM (doses to about 41.8 µM), inactives show at the highest dose activity change, negative = inhibition, usual class: inhibitors. 340,000 tested, 3.4% active. AID 651820; further: on the % scale 0 is the no-effect control and ±100 the full control effect
#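 Cells (1,000/well) were plated 4 h before compound, then infected with HCVcc-Cre virus (~0.5 moi). After 44 h further culture, infection was read as luciferase luminescence following a 15 min substrate incubation at room temperature.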
# Pf growth 48h: P. falciparum growth inhibition at 48 hours (one generation) | P. falciparum luciferase growth in erythrocytes, 48 h | Potency, µM (top dose mostly 28.7 µM), without a hit: top-dose activity change, negative = inhibition, hits mostly inhibitors | 310,000 tested, 5.9% active; further: on the % scale 0 is the no-effect control and ±100 the full control effect
#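 Here the parasites carry a stable luciferase gene and grow inside erythrocytes in Albumax-based RPMI medium with compound for one erythrocytic cycle. Activity is scored as loss of luminescent signal.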
# Active calls of the source: *; i = inactive; ? = inconclusive; / = not tested or not shown; [ ] = another dose, or the depositor's remark. Unless noted, the call rests on the fitted dose curve; in most records, active means well fitted inhibition curve with a large enough effect; inconclusive means small, poorly fitted or top-dose-only effect, or another doubt; inactive means no such curve, though single readings can be large or run the other way. Potency means the concentration at half of the fitted maximal effect.
SMILES,Pf growth 96h,NS1 inh,Vaccinia Venus,Vaccinia mCherry,HCV inhibitor,Pf growth 48h
Cc1cc(NC(=O)c2cc(S(=O)(=O)N3CCCCC3)ccc2C)no1,/,/,/,/,7%,/
COc1ccc(NC(=O)C2CCCN2C(=O)Nc2ccc(OC)cc2)cc1 (stereo not drawn),14%,2%,4%,8%,17%,2%
O=C(COc1ccccc1F)Nc1ccc(N2CCOCC2)cc1N1CCOCC1,-28%,/,-6%,-16%,-4%,?
CC(=O)N(c1ccccc1C)S(=O)(=O)c1ccc(Cl)cc1,24%,5%,/,/,5%,0%
O=C(C=Cc1ccccc1)c1c[nH]c2ccccc2c1=O,/,/,-29%,?,11µM*,/
Cc1ccc(NC(=O)Cn2nnc(C(=O)NCc3ccc4c(c3)OCO4)c2N)cc1,32%,-6%,-6%,-11%,10%,0%
O=C(CN1CCN(S(=O)(=O)c2ccc(Br)s2)CC1)NCC1CCCCC1,/,/,-23%,i,/,/
COc1cccc(C2CC(C(F)(F)F)n3ncc(C(=O)NCc4ccco4)c3N2)c1 (stereo not drawn),1%,-5%,-18%,-3%,?,-8%
COc1cc2c(cc1NC(=O)c1ccc(C(C)(C)C)cc1)CCCC2,?,?,5%,10µM*,?,?
COc1cccc(NC(=O)C(=O)NCC2CCCN2S(=O)(=O)c2ccccc2)c1 (stereo not drawn),-12%,/,-16%,i,11µM*,45%
CCOC(=O)c1cc(NC(=O)c2ccccc2)c(=O)oc1-c1ccccc1,49%,6%,/,/,1%,5%
Cc1nnc(SCc2cc(=O)n3[nH]cnc3n2)s1,/,8%,-13%,i,14%,-12%
COc1ccc(C(=O)NC(C)CCCC(C)(C)O)cc1OC1CCN(C(C)=O)CC1 (stereo not drawn),7.4µM*,0%,/,/,21%,-4%
COc1ccc(Nc2c(-c3ccc(N4CCOCC4)cc3)nc3ncccn23)cc1OC,/,/,-14%,-5%,/,/
Cc1cc(NS(=O)(=O)c2ccc(Nc3nc(-c4sc(NC(=O)c5ccccc5)nc4C)cs3)cc2)no1,/,9%,/,/,/,12%
CCCCCCCCCOC(=O)C[n+]1csc(CCO)c1C,?,-6%,-7%,-11%,4%,-7%
COc1ccc(/C=C2/Sc3ccc(C(=O)NCCCN4CCOCC4)cc3NC2=O)cc1OC,?,6%,-21%,i,7.9µM*,?
CCn1c(N2CCN(S(=O)(=O)c3ccccc3C(F)(F)F)CC2)nc2ccccc21,?,-63%,-26%,-25%,-25%,?
CC(C)C[C@H](NC(=O)[C@@H]1Cc2c([nH]c3ccccc23)C2c3ccccc3C(=O)N21)C(=O)NCC1CCCO1 (stereo partly drawn),9.3µM*,-9%,1%,1%,?,?
CCOC(=O)Cc1c(C)c2ccc(N(CC)CC)cc2oc1=O,-14%,-9%,-23%,i,10µM*,3.7µM*
COc1ccccc1CNC(=O)CCSCc1cccc(Cl)c1,1.2µM*,-2%,-9%,-20%,13%,3%
COc1ccc(C(=O)Nc2ccc(NC(=O)c3ccco3)c(Cl)c2)cc1OC,-22%,-3%,-8%,-7%,?,-8%
Cc1c(C(=O)NCCCN2CCCCC2)oc2ccc3c(c12)C(O)CC1(CCCCC1)O3 (stereo not drawn),22%,4%,/,/,?,8.3µM*
Cc1ccc(-n2c(CNc3cccc(Cl)c3)n[nH]c2=S)cc1,81%,/,6%,-12%,15%,8.3µM*
O=C(NNc1c2ccccc2nc2ccccc12)c1ccccc1Cl,?,-1%,/,/,4.5µM*,?
SMILES,Pf growth 96h,NS1 inh,Vaccinia Venus,Vaccinia mCherry,HCV inhibitor,Pf growth 48h
CCOC(=O)C1CCCN(C(=O)c2cccc(S(=O)(=O)N(C)c3ccc(OC)cc3)c2)C1 (stereo not drawn),51%,/,-2%,-4%,15%,?
O=C(Nc1cccc(C(F)(F)F)c1)C12CC3CC(CC(C3)C1)C2,-7%,2%,-10%,-4%,7%,13µM*
Nc1cccc(C(=O)OCC(=O)NC2CCCc3ccccc32)c1 (stereo not drawn),19%,/,/,/,-13%,12µM*
CCC1CN(C(=O)N2CCC(C(=O)NCc3cccs3)CC2)c2ccccc2O1 (stereo not drawn),/,/,-8%,6%,/,/
Cc1ccc(-n2c(-c3cnccn3)n[nH]c2=S)cc1,-41%,11%,/,/,-3%,-12%
O=C1c2cnc3nc(SCc4cccc(Cl)c4)nn3c2CC2c3ccccc3CCN12 (stereo not drawn),72%,6%,/,/,11µM*,?
O=C(O)CSc1nnc(-c2ccc3c(c2)OCO3)o1,/,5%,-9%,i,21%,-11%
O=C(Cc1ccc(Cl)cc1)Nc1cc(S(=O)(=O)N2CCOCC2)ccc1N1CCCC1,0%,/,1%,-9%,-16%,-45%
N#C/C(=C\c1cn[nH]c1-c1ccc(Cl)cc1)C(=O)NCc1ccccc1,/,10%,-17%,-16%,?,7%
Cn1cc([N+](=O)[O-])c(C(=O)N2CCCCCC2)n1,-12%,18%,/,/,10%,4%
COCCNC(=O)c1cc(S(=O)(=O)N2CCC3(CC2)OCCO3)ccc1F,/,/,-6%,-8%,/,/
Cc1cc(N2CCC(N(C)C3CCCC3)CC2)nc2cc(O)ccc12,-26%,-1%,-4%,?,?,1.9µM*
C/C(CC(c1ccccc1)c1c(O)c2ccccc2oc1=O)=N\NC(N)=S (stereo not drawn),10µM*,3%,7.9µM*,4µM*,2%,?
CCn1c(SCC(=O)Nc2ccc3c(c2)OCO3)nc2c(c1=O)SC(C)C2 (stereo not drawn),?,-109%,-11%,10%,-12%,?
O=C(Nc1ccc(Cc2ccncc2)cc1)C1CCC(N2C(=O)C3C4C=CC(C5CC45)C3C2=O)CC1 (stereo not drawn),/,-4%,/,/,8.9µM*,?
Cc1ccc(C(=O)Nc2ccc(F)cc2)cc1NC1=NC2CS(=O)(=O)CC2S1 (stereo not drawn),9.3µM*,-11%,1%,-10%,0%,2%
Cc1ccc(NC(=O)CCC(=O)N/N=C/c2ccc([N+](=O)[O-])o2)cc1C,1.9µM*,3%,/,/,?,7.4µM*
CN(C(=O)COC(=O)c1cc(=O)[nH]c2ccccc12)c1c(N)n(Cc2ccccc2)c(=O)[nH]c1=O,23%,/,-7%,-7%,-17%,4%
